# Calls of active or inactive are those of the source. Where a call stands in place of a potency, no number is given. Unless noted, calls come from the whole dose curve; as a rule, active = well fitted curve in the direction sought with a large enough effect in the repeat runs; inconclusive = weak or mixed curves; inactive = no such curve, though single readings can be large; an effect the other way counts as inactive or inconclusive.
# What was measured:
# [1] = qHTS assay to identify small molecule antagonists of the thyroid receptor (TR) signaling pathway (AID 743065); note: nearly all actives have a fitted effect of over 55% in size; note: potency is the fitted concentration of half-maximal effect
# Outline: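 Antagonism measured as loss of luciferase signal in GH3 cells stably carrying a TRE-luciferase reporter, co-treated with compound and T3 (1 nM final) for 23.5 h at 37 C. Viability was read in the same well by CellTiter-Fluor.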
# [2] = tested on: thyroid hormone receptor (rat, GH3 cells); assay: qHTS assay to identify small molecule agonists of the thyroid receptor (TR) signaling pathway (AID 743066; calls by dose curve)
# [3] = molecular target: Estrogen receptor (Homo sapiens) (UniProt P03372); assay: qHTS assay to identify small molecule antagonists of the estrogen receptor alpha (ER-alpha) signaling pathway (AID 743069; active = well fitted curve in the direction sought with a large enough effect in the signal ratio in the repeat runs, not every such curve was filed as active; inconclusive = weak or mixed curves, or effect the other way; inactive = no such curve, though single readings can be large or run the other way; the % refers to the signal ratio; note: potency is the fitted concentration of half-maximal effect)
# Outline: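 ER-alpha-UAS-bla GripTite HEK293 line; 2% charcoal-stripped FBS overnight; plated, 4 hr 37C/5% CO2; cpd in DMSO + 17beta-estradiol, 18 hr 37C; LiveBLAzer B/G FRET substrate 2 hr RT; fluorescence intensity.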
# [4] = qHTS assay to identify small molecule antagonists of the estrogen receptor alpha (ER-alpha) signaling pathway - cell viability counter screen (AID 743074; calls by dose curve;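 note: HEK293 cells carrying ER-alpha-UAS-bla reporter stimulated with 17beta-estradiol; nearly all actives have a fitted effect of over 45% in size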; note: potency is the fitted concentration of half-maximal effect)
# [5] = molecular target: Estrogen receptor (Homo sapiens) (UniProt P03372); assay: qHTS assay to identify small molecule agonists of the estrogen receptor alpha (ER-alpha) signaling pathway (AID 743075; calls by dose curve;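 note: HEK293 GripTite cells with ER-alpha and UAS-driven beta-lactamase reporter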)
# [6] = molecular target: Estrogen receptor (Homo sapiens) (UniProt P03372); assay: qHTS assay to identify small molecule agonists of the estrogen receptor alpha (ER-alpha) signaling pathway using the BG1 cell line (AID 743079); conditions: BG1Luc4E2 cells, ERE-luciferase agonist, 22 h; activation: at 70.3 µM (top of the series); note: nearly all actives have a fitted effect of over 20% in size; note: potency is the fitted concentration of half-maximal effect
# [7] = qHTS assay to identify small molecule antagonists of the estrogen receptor alpha (ER-alpha) signaling pathway using the BG1 cell line (AID 743080; calls by dose curve;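 note: BG1 cells stimulated with 17beta-estradiol alongside compound; nearly all actives have a fitted effect of over 25% in size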; note: potency is the fitted concentration of half-maximal effect)
# Outline: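 Seeding, 24 h rest, compound transfer from DMSO, 17beta-estradiol addition, 21.5 h incubation, CellTiter-Fluor (30 min, 37 C), then ONE-Glo (30 min, room temperature): this sequence was run on BG1-Luc-4E2 reporter cells.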
# [8] = qHTS assay to identify small molecule antagonists of the estrogen receptor alpha (ER-alpha) signaling pathway using the BG1 cell line - cell viability counter screen (AID 743081);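 note: compound given together with 17beta-estradiol as the ER stimulus; nearly all actives have a fitted effect of over 45% in size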
# Aromatase (Homo sapiens) = Aromatase (Homo sapiens) (UniProt P11511); assay: qHTS assay to identify aromatase inhibitors (AID 743083); note: nearly all actives have a fitted effect of over 55% in size; note: potency is the fitted concentration of half-maximal effect
# [9] = qHTS assay to identify small molecule antagonists of the thyroid receptor (TR) signaling pathway - cell viability counter screen (AID 743064); note: nearly all actives have a fitted effect of over 50% in size; note: potency is the fitted concentration of half-maximal effect
# Outline: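 Fluorescence from CellTiter-Fluor, added after 23.5 h exposure at 37 °C, reported viability of GH3.TRE-Luc cells co-treated with compound and 1 nM T3. Measured in the same wells as the luciferase TR readout.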
# Estrogen receptor (Homo sapiens), sequence (P03372 whole entry, looked up): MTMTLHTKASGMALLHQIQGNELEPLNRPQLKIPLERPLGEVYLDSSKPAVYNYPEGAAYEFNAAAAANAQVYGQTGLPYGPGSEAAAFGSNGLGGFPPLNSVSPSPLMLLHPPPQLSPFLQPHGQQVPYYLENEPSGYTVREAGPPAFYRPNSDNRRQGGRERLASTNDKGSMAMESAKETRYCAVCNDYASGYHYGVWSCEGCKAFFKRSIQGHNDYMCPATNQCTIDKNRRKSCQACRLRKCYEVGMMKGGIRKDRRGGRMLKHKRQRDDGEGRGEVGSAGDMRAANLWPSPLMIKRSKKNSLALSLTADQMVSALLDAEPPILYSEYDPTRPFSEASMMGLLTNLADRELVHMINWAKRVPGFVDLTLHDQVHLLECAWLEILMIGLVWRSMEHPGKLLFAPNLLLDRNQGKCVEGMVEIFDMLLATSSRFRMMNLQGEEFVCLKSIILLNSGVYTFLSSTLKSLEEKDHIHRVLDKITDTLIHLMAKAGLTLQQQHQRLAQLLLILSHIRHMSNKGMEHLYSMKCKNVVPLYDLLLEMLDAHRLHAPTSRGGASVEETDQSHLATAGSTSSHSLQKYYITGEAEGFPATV
# Aromatase (Homo sapiens), sequence (P11511 whole entry, looked up): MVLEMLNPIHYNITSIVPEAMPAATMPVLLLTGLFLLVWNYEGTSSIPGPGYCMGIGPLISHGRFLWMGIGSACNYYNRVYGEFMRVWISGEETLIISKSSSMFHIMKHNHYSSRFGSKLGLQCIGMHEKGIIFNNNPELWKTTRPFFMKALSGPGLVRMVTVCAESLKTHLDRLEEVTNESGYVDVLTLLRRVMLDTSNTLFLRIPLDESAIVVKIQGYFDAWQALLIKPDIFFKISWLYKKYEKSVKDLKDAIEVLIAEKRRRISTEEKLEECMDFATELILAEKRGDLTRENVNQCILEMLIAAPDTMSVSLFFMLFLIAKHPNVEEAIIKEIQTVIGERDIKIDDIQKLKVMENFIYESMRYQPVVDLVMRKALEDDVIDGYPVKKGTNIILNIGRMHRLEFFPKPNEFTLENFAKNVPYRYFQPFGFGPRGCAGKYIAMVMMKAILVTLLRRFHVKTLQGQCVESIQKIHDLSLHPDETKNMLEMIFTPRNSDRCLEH
SMILES,Potency [1],Potency [2],Potency [3],Potency [4],Potency [5],Potency [6],Potency [7],Potency [8],Potency (Aromatase (Homo sapiens)),Potency [9],activation [6]
CCCCCc1ccc(C)cc1O,26.6 µM (active),inactive,inactive,inactive,inactive,inactive,inactive,inactive,–,–,–
O=S(O)CNc1ccc(S(=O)(=O)c2ccc(NCS(=O)O)cc2)cc1,inactive,inactive,inactive,inactive,inactive,inactive,inactive,inactive,inactive,–,–
CC1=C(/C=C/C(C)=C/C=C/C(C)=C/C=C/C=C(C)/C=C/C=C(C)/C=C/C2=C(C)C[C@@H](O)CC2(C)C)C(C)(C)C[C@H](O)C1,–,–,–,inactive,–,–,–,inactive,–,29.8 µM (active),–
CCCCC[C@H](O)/C=C/[C@H]1[C@H](O)CC(=O)[C@@H]1CCCCCCC(=O)O,–,–,–,inactive,inactive,inactive,–,inactive,inactive,inactive,–
Nc1nc2c(c(=O)[nH]1)N(C=O)C(CNc1ccc(C(=O)N[C@@H](CCC(=O)O)C(=O)O)cc1)CN2 (some centres undefined),–,–,–,inactive,–,–,–,inactive,inactive,inactive,–
FC(F)(F)C(F)(F)C(F)(F)C(F)(F)C(F)(F)C(F)(F)F,inactive,inactive,inactive,inactive,inactive,inactive,inactive,inactive,inactive,–,–
C[N+]1(C)[C@@H]2CC(OC(=O)C(O)(c3cccs3)c3cccs3)C[C@H]1[C@@H]1O[C@@H]12 (some centres undefined),–,–,inactive,inactive,inactive,–,inactive,inactive,inactive,inactive,–
CC(C)(C)NC(=O)[C@H]1CC[C@H]2[C@@H]3CC=C4C=C(C(=O)O)CC[C@]4(C)[C@H]3CC[C@]12C,inactive,inactive,inactive,–,inactive,inactive,inactive,–,inactive,–,–
CCOC(=O)COc1ccc2c(C)c(CCN(CC)CC)c(=O)oc2c1,inactive,inactive,inactive,–,inactive,inactive,inactive,inactive,inactive,–,–
O=C1C(=O)c2ncccc2-c2cccnc21,1.68 µM (active),inactive,inactive,inactive,inactive,–,5.96 µM (active),inactive,23.7 µM (active),–,–
CC(C)(C)NCC(O)c1ccc(O)c(CO)n1 (centres undefined),inactive,inactive,–,inactive,–,–,–,inactive,–,–,–
CC(=O)O[C@]1(C(C)=O)CC[C@H]2[C@@H]3CCC4=CC(=O)CC[C@]4(C)[C@@]3(F)[C@@H](O)C[C@@]21C,inactive,inactive,–,inactive,–,2.66 µM (active),–,inactive,inactive,–,–
CCC(=O)Oc1ccc2c(c1)CC[C@@H]1[C@@H]2CC[C@]2(C)[C@@H](OC(=O)CC)CC[C@@H]12,inactive,inactive,–,inactive,–,–,inactive,inactive,–,–,99.5% (active)
COC(=O)[C@H]1[C@H]2C[C@@H]3c4[nH]c5cc(OC)ccc5c4CCN3C[C@H]2C[C@H](OC)[C@@H]1OC,inactive,inactive,inactive,inactive,inactive,inactive,inactive,inactive,inactive,–,–
Cc1cc2nc3c(=O)[nH]c(=O)nc-3n(C[C@H](O)[C@H](O)[C@H](O)COP(=O)(O)OP(=O)(O)OC[C@H]3O[C@@H](n4cnc5c(N)ncnc54)[C@H](O)[C@@H]3O)c2cc1C,inactive,inactive,–,16.9 µM (active),inactive,inactive,inactive,–,inactive,–,–
CC1=C(C(=O)OCCN(Cc2ccccc2)c2ccccc2)C(c2cccc([N+](=O)[O-])c2)C(P2(=O)OCC(C)(C)CO2)=C(C)N1 (centres undefined),13.3 µM (active),inactive,–,inactive,inactive,inactive,inactive,inactive,–,–,–
C/C(=C(\CCOC(=O)c1ccccc1)SS/C(CCOC(=O)c1ccccc1)=C(/C)N(C=O)Cc1cnc(C)nc1N)N(C=O)Cc1cnc(C)nc1N,23.7 µM (active),inactive,inactive,inactive,inactive,–,inactive,inactive,inactive,–,–
O=C1N=C2SCCN2C(=O)C1Cc1ccc(Cl)cc1 (centres undefined),inactive,inactive,–,inactive,–,–,–,inactive,–,–,–
O=[N+]([O-])c1ccc(Oc2ccc(N=C=S)cc2)cc1,29.8 µM (active),inactive,0.848 µM [inconclusive] (active),inactive,inactive,–,–,–,26.6 µM (active),–,–
C[C@]12C=CC(=O)C=C1CC[C@@H]1[C@@H]2[C@@H](O)C[C@@]2(C)[C@H]1CC[C@]2(O)C(=O)COC(=O)CCC(=O)O,inactive,inactive,–,inactive,inactive,–,–,–,inactive,–,–
O=P(O)(O)OC(CO)CO,inactive,inactive,inactive,inactive,inactive,inactive,inactive,inactive,inactive,–,–
CCC(C)[C@@H](N)C(=O)O (some centres undefined),inactive,inactive,inactive,inactive,inactive,inactive,inactive,inactive,inactive,–,–
